In PubChem BioAssay (EPA / NIEHS) one finds AC50 and outcome data, which are given here for 40 molecules.

Structures are written as SMILES. “And” between values parts separate entries of the source, which are not always exact repeats. Equal values may be shown once. The source made the active and inactive calls. The calls were made as follows: active = hit-call score of the fitted dose curve at least 0.9, where 1 is the maximum; inactive = score below 0.9.

Read-out in the experiment: Cytochrome P450 7A1 (Homo sapiens) (UniProt P22680)
Description: LTEA_HepaRG_CYP7A1: Life Technologies and Expression Analysis (LTEA) Assay for Cytochrome P450 7A1 (CYP7A1) using HepaRG (AID 2283496). Conditions: mRNA level, 48 h; actives raise or lower the signal. As to the method:
LTEA_HepaRG is a cell based, multiplexed-readout assay that uses HepaRG, a human liver cell line, with measurements taken at 48 hours after chemical dosing on a 96-well plate.LTEA_HepaRG_CYP7A1 is one of 102 assay component(s) measured in the LTEA HepaRG cell culture assay. It is a marker of NR mediated metabolism.Data from the assay component LTEA_HepaRG_CYP7A1 was analyzed into 1 endpoint. This assay endpoint, LTEA_HepaRG_CYP7A1, was analyzed with bidirectional fitting relative to DMSO as the negative control and baseline of activity. Using a type of inducible reporter, measures of mRNA induction for gain or loss-of-signal activity can be used to understand regulation of transcription factor activity. To generalize the intended target to other relatable targets, this assay endpoint is annotated to the cyp intended target family, where the subfamily is xenobiotic metabolism.
A total of 1060 chemcials from the ToxCast library were tested in eight-point concentration-response experiments. Cell culture and cytotoxicity assays were conducted at Thermo Fisher Scientific's Custom Services facility (Madison, WI). A single lot of human HepaRG cells (Thermo Fisher Scientific, Frederick, MD) was used for the cell culture experiments. 96-well format collagen type I coated plates of human HepaRG cells were prepared using established methods. Briefly, cryopreserved HepaRG cells were thawed, plated at a density of approximately 100,000 cells/well in HepaRG Thaw, Plate, and General Purpose media (HPRG770, Thermo Fisher Scientific), and incubated for 48 hours. 0.5% DMSO was selected as vehicle control to balance the requisite need of DMSO in HepaRG cultures to maintain differentiation (for example, baseline metabolism, proportions of hepatocytes vs. cholangiocytes), while enabling further hepatic receptor pathway activation (for example, PXR and CAR) in response to chemical exposure. 48 hours after plating, the culture medium was replaced with HepaRG Serum-Free Incudtion Media. Cells were exposed to each test chemical in duplicate and maintained in CO2 incubators for another 48 hours. Chemical plates were thawed to room temperature and 200x concentrations of treatment groups were prepared. 8-point conentration-reponse curves were made with the highest exposure at 100 uM, followed by half-log dilutions, all in 0.5% DMSO. Each test plate contained variouse controls, induction positive controls (1mM phenobarbital), cytotoxicity positive controls ([…] aflatoxin B1), vehicle controls (0.5% DMSO), and total lysis controls (0.5% DMSO). Cell morphology images were taken using an Essen IncuCyte FLR automated microscope, with six 96-well plates imaged in about 24 minutes. Images were captured and exported and JPEG files. Spent culture media was transfered to black-well plates for the LDH assay, and remaining media was sorted at -80 C for later use. Cells were treated with RLT buffer and frozen until shipped for gene expression analysis. Total RNA was isolated from the cell suspension in 75 uL of Buffer RLT (Qiagen, Germantown, MD 20874) by Quintiles/Expression Analysis (Durham, NC) using a custom isolation procedure. Total RNA from each plate well was transferred to a preamplification plate. Fluidigm's 96.96 Dynamic ArrayTM (Fluidigm, Amsterdam, the Netherlands) technology was used for gene expression analyses by quantitative reverse transcription polymerase chain reaction (qRT-PCR, performed by Quintiles/Expression Analysis, Durham, NC)89. Standard TaqManTM Assays (Applied Biosystems/ThermoFisher Scientific, Foster City, CA) were used to assess the expression of 93 genes selected based on their selectivity and sensitivity to important hepatic receptors known to be modulated by environmental chemicals; importance in human hepatocyte functionality; and hepatotoxicity. […]
On to `Cc1cc(Cl)ccc1OCC(=O)O`, for which the AC50 is 24.9 µM (active). Same read-out and setting: the value for `N#Cc1nn(-c2c(Cl)cc(C(F)(F)F)cc2Cl)c(N)c1S(=O)C(F)(F)F` (stereo not given) was 35 µM (active).

Take `CC(Oc1ccc(Cl)cc1Cl)C(=O)O` (stereo not given): the molecule was classed as inactive. Still for that read-out and setting: in the case of `CCOC(=O)C(Cl)Cc1cc(-n2nc(C)n(C(F)F)c2=O)c(F)cc1Cl` (stereo not given) it was “inactive”. Consider `CO/C=C(/C(=O)OC)c1ccccc1Oc1cc(Oc2ccccc2C#N)ncn1`, for which the AC50 is 93.4 µM (active) and 94.1 µM (active) and 87.4 µM (active).

In the case of `CCOc1cc(Oc2ccc(C(F)(F)F)cc2Cl)ccc1[N+](=O)[O-]`, the AC50 was 34.8 µM (active). Same read-out and setting: in the case of `CC1COC(Cn2cncn2)(c2ccc(Oc3ccc(Cl)cc3)cc2Cl)O1` (stereo not given) it was 13.8 µM (active). Consider `COP(=S)(OC)Oc1nc(Cl)c(Cl)cc1Cl`, for which the call was inactive. Still for that read-out and setting: in the case of `CCNc1nc(Cl)nc(NC(C)C)n1` it was “inactive”. Same read-out and setting: the value for `CNC(=S)S` was “inactive”; that for `CCON=C(CC)C1=C(O)CC(c2c(C)cc(C)cc2C)CC1=O` (stereo not given) was “inactive”; that for `COP(N)(=O)SC` (stereo not given) was “inactive”.

In the case of `OC(c1ccc(Cl)cc1)(c1cncnc1)c1ccccc1Cl` (stereo not given), the concentration at half-maximal activity (AC50) is 77 µM (active). On the same count and under the same terms, the value for `CON(C)C(=O)Nc1ccc(Cl)c(Cl)c1` was 16.8 µM (active). Take `C=CC1(C)OC(=O)N(c2cc(Cl)cc(Cl)c2)C1=O` (stereo not given): the result was inactive. Turning to `COc1nc(NC(C)C)nc(NC(C)C)n1`, the call was inactive.

On to `COC(=O)N(OC)c1ccccc1COc1ccn(-c2ccc(Cl)cc2)n1`, for which the AC50 is 71.9 µM (active).

On to `CC(C)C1(C)N=C(c2nc3ccccc3cc2C(=O)O)NC1=O` (stereo not given), for which the call was inactive.

Take `CCc1nn(C)c(C(=O)NCc2ccc(C(C)(C)C)cc2)c1Cl`: the AC50 was 11.9 µM (active). `CCCCNC(=O)n1c(NC(=O)OC)nc2ccccc21`: the call was inactive.

For `CCNc1nc(Cl)nc(NCC)n1`, the call was inactive. The same measure, in the same setting: the value for `Oc1ccccc1-c1ccccc1` was “inactive”. Take `N#Cc1cc(Br)c(O)c(Br)c1`: the AC50 is 19.1 µM (active). As for `CCCCC(CC)COC(=O)c1ccccc1C(=O)OCC(CC)CCCC` (stereo not given), the molecule was classed as inactive. Still for that read-out and setting: the value for `O=C(O)COc1nc(Cl)c(Cl)cc1Cl` was “inactive”. Take `COc1cnc(OC)n2nc(NS(=O)(=O)c3c(OCC(F)F)cccc3C(F)(F)F)nc12`: the AC50 was 26.2 µM (active).

Consider `C#CCOS(=O)OC1CCCCC1Oc1ccc(C(C)(C)C)cc1` (stereo not given), for which the AC50 is 26.6 µM (active). As for `CCCC1COC(Cn2cncn2)(c2ccc(Cl)cc2Cl)O1` (stereo not given), the AC50 is 60.9 µM (active). For `O=C(O)c1nc(Cl)ccc1Cl`, the call was inactive.

As for `COc1ccc(C(c2ccc(OC)cc2)C(Cl)(Cl)Cl)cc1`, the AC50 was 40.2 µM (active). For the molecule `CCCCOC(=O)c1ccccc1C(=O)OCCCC`, the result was inactive.

As for `CCOP(=S)(OCC)SCn1c(=O)oc2cc(Cl)ccc21`, the call was inactive. Take `CC(C)Oc1cc(-n2nc(C(C)(C)C)oc2=O)c(Cl)cc1Cl`: the AC50 is 33.3 µM (active). Turning to `Cc1c(F)c(F)c(COC(=O)C2C(/C=C(\Cl)C(F)(F)F)C2(C)C)c(F)c1F` (stereo not given), the outcome was inactive. Still for that read-out and setting: in the case of `CNC(=O)ON=CC(C)(C)SC` it was “inactive”.

With `CCCCNC(=O)OCC#CI`, the AC50 is 50 µM (active).

As for `Cc1ccc(-c2c(Cl)nc(C#N)n2S(=O)(=O)N(C)C)cc1`, the AC50 was 10 µM (active). Still for that read-out and setting: in the case of `CC1=C(C(=O)Nc2ccccc2)SCCO1` it was 35.7 µM (active). Regarding `COC(=O)C(C)Oc1ccc(Oc2ccc(Cl)cc2Cl)cc1` (stereo not given), the result was inactive.

With `COC(=O)C=C(C)OP(=O)(OC)OC`, the AC50 was 14.7 µM (active).
